According to PubChem BioAssay AID449762 (Southern Research Specialized Biocontainment Screening …, 2010):
“And” between values parts separate entries of the source, which are not always exact repeats. Equal values may be shown once. In all, about 330,000 compounds went through this assay and about 1,900 (0.58%) were called active. About 4% were inconclusive and are not listed. The list is a sample of the results. Results with a measured potency or affinity are listed apart. Values without a mark were called inactive. No stated cut-off is given here; in the data, inconclusive means inhibition above about 70% without an active follow-up result; inactive means below that.

assay: M. tuberculosis growth inhibition, HTS (AID 449762);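 further: bacterial growth assessed after seven days of incubation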; conditions: M. tuberculosis H37Rv growth inhibition, 7H9 media; at 25 µM; hits give high values

Row | Structure (SMILES) | inhibition
1 | COc1ccc(NC(=O)CSc2nnc(-c3ccccn3)n2N)cc1 | 8.63%
2 | COc1ccc(NC(=O)CSc2nnc(-c3ccco3)n2N)cc1Cl | 46.6%
3 | CC(C)(C)c1ccc(C(=O)NCC(=O)NNC(=O)c2ccccc2O)cc1 | 8.86%
4 | O=C(O)c1ccc(/C=N/NC(=O)c2cc3c(ccc4ccccc43)o2)cc1 | 4.81%
5 | O=C(N/N=C/c1ccncc1)c1cc2c(ccc3ccccc32)o1 | 1.21%
6 | CC(C)(C)c1ccc(OCC(=O)Nc2ccc(C(=O)Nc3ccccc3C(=O)O)cc2)cc1 | -6.72%
7 | Cc1ccc(N=Cc2ccc[nH]2)c(O)c1 | 2.98%
8 | O=C1NCC(O)=C1C=NCCCO | -4.48%
9 | Fc1ccc(N=Cc2ccc[nH]2)cc1 | 13.1%
10 | O=C1NCC(O)=C1C=NCCO | 4.69%
11 | N#CCCn1cc(C(=O)Nc2cccc(C(=O)O)c2)c(-c2ccc(Cl)cc2)n1 | -2.32%
12 | Cc1ccccc1COc1ccc(-c2nnn(CC(=O)O)n2)cc1 | 0.49%
13 | CCOc1ccc(NC(=O)CN(C)C(=O)c2c(-c3ccccc3)noc2C)cc1OCC | -10.4%
14 | Cc1ccc(NC(=O)CCC(=O)NNC(=O)CCc2ccccc2)c(C)c1 | 8.11%
15 | CCc1ccccc1NNC(=O)CCc1ccccc1 | 4.45%
16 | CCOC(=O)CSc1nnc(CSc2nc3sc4c(c3c(=O)[nH]2)CCC4)n1C | -1.21%
17 | COCCN1C(=O)C(CC(=O)Nc2ccccc2)SC1=Nc1ccc(OC)cc1 (stereo not given) | 6.34%
18 | Cc1ccc(NC(=O)c2cc(-c3ccccc3)nn2-c2ccccc2)cc1 | 0.76%
19 | Cc1ccc(NC(=O)c2cc(-c3ccccc3)nn2-c2ccccc2)c(Br)c1 | 62.5%
20 | Cc1ccnc(NC(=O)COC(=O)C2COc3ccccc3O2)n1 (stereo not given) | -4.37%

Row | Structure (SMILES) | inhibition
21 | CCOc1ccc(S(=O)(=O)N2CCCCC2)cc1NS(=O)(=O)c1cccs1 | -3.42%
22 | COc1cc([C@@H]2c3cc4c(cc3[C@H](O)[C@H]3COC(=O)[C@H]23)OCO4)cc(OC)c1OC | -2.97%
23 | COc1cc([C@@H]2c3cc4c(cc3[C@@H](OC)[C@H]3COC(=O)[C@H]23)OCO4)cc(OC)c1O | -15.3%
24 | Cc1ccc(NC(=O)c2ccc3ccccc3n2)nc1 | 5.21%
25 | CCc1ccc(NC(=O)C(C)OC(=O)c2ccc(NS(=O)(=O)c3ccc(C)c([N+](=O)[O-])c3)cc2)cc1 (stereo not given) | -6.87%
26 | COc1ccc(CCNC(=O)C2CC(c3cccc([N+](=O)[O-])c3)=NO2)cc1 (stereo not given) | 2.77%
27 | CC(C)Cc1nn2c(=O)cc(CSCC(=O)Nc3ccccc3F)nc2s1 | -6.22%
28 | Cc1cc(C(=O)CSc2ccc(Cl)cc2)cc(C)c1OC(=S)N(C)C | -12.1%
29 | Cc1ccc(N2C(=O)N(CC(=O)c3cc(C)ccc3C)C(=O)C2C)cc1 (stereo not given) | 4.01%
30 | CCOc1ccc(NC(=S)NC(=O)c2cccnc2)c([N+](=O)[O-])c1 | 6.15%
31 | Cn1c(O)c(C=NCCN2CCNCC2)c(=O)n(C)c1=O | -6.91%
32 | O=c1[nH]c(=S)n(C2CCCCC2)c(O)c1C=NCCN1CCOCC1 | 4.57%
33 | O=C1N/C(=N\N=C\c2ccc3ncccc3c2)SC1Cc1ccc(SC(F)F)cc1 (stereo not given) | -20.7%
34 | O=C(O)CC1S/C(=N/N=C/c2ccccn2)NC1=O (stereo not given) | -2.11%
35 | O=S(=O)(NCc1ccccn1)c1ccc(Cl)s1 | 32.5%
36 | N/C(=N\OC(=O)Nc1ccccc1)c1ncc(C(F)(F)F)cc1Cl | -4.86%
37 | N/C(=N\OC(=O)Nc1ccc(Cl)cc1)c1ncc(C(F)(F)F)cc1Cl | 3.09%
38 | Cc1ccc(CNC(=O)CNC(=O)[C@@H]2Cc3ccccc3CN2C(=O)OC(C)(C)C)cc1 | 4.75%
39 | Cc1ccc(-c2cn(-c3ccccc3)c3[n+]2CCCS3)cc1 | 4.87% and -0.5%
40 | c1ccc(-c2cn(-c3ccccc3)c3[n+]2CCCS3)cc1 | -1.4%

Row | Structure (SMILES) | inhibition
41 | Cc1ccccc1CNC(=O)Nc1ccc(Cl)cc1 | 8.74%
42 | CCOC(=O)/C(=C/C=C/c1ccccc1)NC(=O)c1ccccc1 | 5.87%
43 | CCOC(=O)/C(=C\C=C\c1ccccc1)NC(=O)c1ccccc1 | -0.56%
44 | O=Cc1cccc(Oc2ccc([N+](=O)[O-])cc2[N+](=O)[O-])c1 | 6.01%
45 | Cc1nn(S(=O)(=O)N(C)C)c(C)c1CN1C(=O)c2ccccc2C1=O | -3.78%
46 | Cc1c(CN(C)C)c2c(n1C)C(=O)c1ccc(Br)cc1-2 | -6.76%
47 | Cc1c(CN(C)C)c2c(n1Cc1ccccc1)C(=O)c1ccccc1-2 | -0.73%
48 | CC(C)(C)[C@@H]1C=C(C(N)=O)O[C@H](OCc2ccc(CO)cc2)C1 | 3.59%
49 | CCn1cc(/C=N\NC(=O)c2c[nH]c3ccccc23)c(C)n1 | 4.35%
50 | COc1cccc2c(=S)c(CCC(C)=O)c(C)[nH]c12 | -1.19%
51 | O=C(c1ccccc1)N1N=C(c2ccc(F)cc2)CC1(O)C(F)(F)F (stereo not given) | 14.8%
52 | O=C(c1ccccc1)N1N=C(c2ccccc2)CC1(O)C(F)(F)F (stereo not given) | 17.4%
53 | COc1ccccc1C1CCN(Cc2ccc(Cl)c(Cl)c2)CC1 | 6.04%
54 | COc1ccccc1C1CCN(Cc2ccccc2)CC1 | -7.77%
55 | CCCn1c(=S)[nH]c2cc(C(=O)NCC3CCCO3)ccc2c1=O (stereo not given) | -7.34%
56 | COc1ccc(C=Nc2cccc3c(=O)[nH][nH]c(=O)c23)c2ccccc12 | -1.04%
57 | Cc1ccc(/C=N/NC(=O)C(=O)N/N=C/c2ccc(C)o2)o1 | -4.38%
58 | Cc1ccc(C)c(/C=N/NC(=S)NC(C)C)c1 | -0.52%
59 | COC(=O)N/N=C/c1cc(Br)ccc1O | -4.56%
60 | CC(C)NC(=S)N/N=C/c1ccc(C(C)(C)C)cc1 | 3.03%
